# About 1,500 (3.8%) of roughly 39,000 compounds were called active. The entries come from a sample that favours actives as a whole.
# Tested on: HSkMC (human skeletal muscle cells)
# Assay: cytotoxicity call (relative viability < 0.9)
# Conditions: 10 µM
row,Compound,cytotoxicity call
1,C[C@@H]1CN([C@H](C)CO)C(=O)Cc2cc(NC(=O)Nc3ccc(C(F)(F)F)cc3)ccc2O[C@@H]1CN(C)S(C)(=O)=O,inactive
2,C[C@H](CO)N1C[C@H](C)[C@H](CN(C)S(=O)(=O)c2ccc(F)cc2)Oc2cc(C#Cc3ccncc3)ccc2S1(=O)=O,inactive
3,C[C@@H]1CN([C@H](C)CO)C(=O)c2cccc(NC(=O)Nc3ccc(C(F)(F)F)cc3)c2O[C@@H]1CN(C)CC1CCCCC1,active
4,CC[C@@H](CO)NC(=O)c1ccc(N)cc1,inactive
5,COc1ccc(NC(=O)Nc2ccc3c(c2)C(=O)N([C@H](C)CO)C[C@H](C)[C@H](CN(C)S(=O)(=O)c2ccccc2)OCCCC[C@H](C)O3)cc1,inactive
6,C[C@H]1CCCCO[C@@H](CN(C)C(=O)Cc2ccccc2)[C@@H](C)CN([C@@H](C)CO)C(=O)c2cc(NS(=O)(=O)c3cccs3)ccc2O1,inactive
7,C=CC[C@@H](CC(=O)N[C@@H](CO)Cc1ccccc1)C(=O)NC[C@H](OC(=O)[C@@H](CC=C)Cc1ccc(F)cc1)c1ccccc1,inactive
8,C=C1C=[N+]([O-])N(c2ccc(C(=O)O)cc2)N1,inactive
9,C[C@H](CO)N1C[C@H](C)[C@H](CN(C)Cc2ccc(C(F)(F)F)cc2)OCCCC[C@H](C)Oc2ccc(NC(=O)NC3CCCCC3)cc2C1=O,inactive
10,Cl.OC(c1cc(C(F)(F)F)nc2c(C(F)(F)F)cccc12)C1CCCCN1 (centres undefined),active
11,C[C@@H]1CN([C@@H](C)CO)S(=O)(=O)c2ccc(-c3cncnc3)cc2O[C@H]1CN(C)C(=O)Cc1cccnc1,inactive
12,C[C@H](CO)N1C[C@H](C)[C@H](CN(C)C(=O)Nc2ccc(F)cc2)Oc2ccc(NC(=O)Nc3ccc(C(F)(F)F)cc3)cc2C1=O,inactive
13,O=C(N[C@@H](c1ccc(-c2ccccc2)cc1)c1cnccn1)C1CCN(CCCOc2ccccc2)CC1,inactive
14,C[C@H]1CN([C@@H](C)CO)C(=O)c2cc(NC(=O)Nc3ccc(F)cc3)ccc2O[C@H]1CN(C)Cc1ccc(-c2ccccc2)cc1,inactive
15,COc1cc([C@@H]2c3cc4c(cc3[C@@H](O[C@@H]3O[C@@H]5CO[C@@H](C)O[C@H]5[C@H](O)[C@H]3O)[C@H]3COC(=O)[C@H]23)OCO4)cc(OC)c1O,active
16,CCCN(C)C[C@H]1OCCCC[C@@H](C)Oc2ccc(NS(C)(=O)=O)cc2C(=O)N([C@H](C)CO)C[C@@H]1C,inactive
17,C=CCNC(=O)[C@H]1[C@@H]2C(=O)O[C@@H](c3ccccc3)[C@@H](c3ccccc3)N2[C@@H](c2ccccc2OCCO)[C@]12C(=O)N(C(=O)OCCOC)c1ccc(C#CC3(O)CCCCCC3)cc12,inactive
18,C[C@@H]1CN([C@@H](C)CO)C(=O)Cc2cc(NC(=O)Nc3cccc4ccccc34)ccc2O[C@H]1CN(C)CC1CCCCC1,inactive
19,C[C@@H]1CN([C@H](C)CO)S(=O)(=O)c2ccc(C#CC3CC3)cc2O[C@H]1CN(C)Cc1ccc(F)cc1,active
20,CCOC(=O)c1c(CNCCN(CC)CC)n(-c2ccccc2)c2cc(Br)c(OC)cc12,inactive
21,CCc1nc2ccc(C(=O)Nc3cc(-c4ccccc4)ccc3OC)cn2c1N(CCN(C)C)CC1CC1,inactive
22,C=CCN1C(=O)[C@@]2(O[C@@H](CCO)[C@H]([Si](C)(C)c3ccc(OC)cc3)[C@H]2C)c2cc(N3C(=O)c4cccc5cccc3c45)ccc21,active
23,CCc1oc2ccccc2c1C(=O)c1cc(Br)c(O)c(Br)c1,inactive

row,Compound,cytotoxicity call
1,COc1ccc(NC(=O)N(C)C[C@H]2OCCCC[C@H](C)Oc3ccc(NC(=O)c4ccccc4)cc3C(=O)N([C@@H](C)CO)C[C@@H]2C)cc1,inactive
2,COc1ccc2c3c([nH]c2c1)[C@H](CO)N(C[C@]13CCN(CC1)Cc1ccccc1OC)C(=O)Nc1ccc(cc1)F,inactive
3,Cc1noc(C)c1NC(=O)Nc1cccc2c1O[C@@H](CN(C)C(=O)Nc1cccc3ccccc13)[C@@H](C)CN([C@H](C)CO)C2=O,inactive
4,NC[C@H]1CC[C@H](C(=O)O)CC1,inactive
5,C[C@@H]1CN([C@H](C)CO)C(=O)Cc2cc(NC(=O)CCCCCC(=O)Nc3ccccc3N)ccc2O[C@@H]1CN(C)CC1CCCCC1,active
6,COc1ccc(CN(C)C[C@H]2OCCCC[C@@H](C)Oc3ccc(NC(=O)Nc4cccc5ccccc45)cc3C(=O)N([C@H](C)CO)C[C@H]2C)cc1,inactive
7,COC[C@H]1CNN1C(=O)c1cc(C)oc1C,inactive
8,Cc1noc(C)c1S(=O)(=O)Nc1cccc2c1O[C@@H](CN(C)CC1CC1)[C@@H](C)CN([C@@H](C)CO)C2=O,inactive
9,CCS(=O)(=O)N1CC[C@H]2[C@H](CC1)S(=O)(=O)CCN2C(=O)c1ccccc1,inactive
10,COc1ccc(C(=O)NCc2ccc(OCCN(C)C)cc2)cc1OC,inactive
11,C[C@@H]1CN([C@H](C)CO)C(=O)c2cc(NC(=O)CCC(F)(F)F)ccc2O[C@@H]1CN(C)C(=O)Nc1cccc2ccccc12,inactive
12,COc1ccc(NC(=O)Nc2ccc3c(c2)C(=O)N([C@@H](C)CO)C[C@H](C)[C@@H](CN(C)S(=O)(=O)c2c(C)noc2C)OCCCC[C@@H](C)O3)cc1,inactive
13,C[C@H](CO)N1C[C@H](C)[C@H](CN(C)Cc2ccc(Oc3ccccc3)cc2)Oc2c(NC(=O)Nc3cccc4ccccc34)cccc2C1=O,inactive
14,NCc1cn(-c2ccccc2)nc1C12CC3CC(CC(C3)C1)C2,active
15,Cc1noc(C)c1NC(=O)N(C)C[C@@H]1Oc2ccc(NC(=O)NC(C)C)cc2CC(=O)N([C@H](C)CO)C[C@H]1C,inactive
16,Cn1cnc(-c2cc3nccc(Oc4ccc(NC(=S)NC(=O)Cc5ccccc5)cc4F)c3s2)c1,inactive
17,COc1nc(N)nc2c1ncn2[C@@H]1O[C@H](CO)[C@@H](O)[C@@H]1O,inactive
18,O=C(O)CCCCN(CCc1ccccc1OCc1ccc(CCc2ccccc2)cc1)Cc1ccc(C(=O)O)cc1,inactive
19,C[C@H]1CN([C@@H](C)CO)C(=O)Cc2cc(NS(=O)(=O)c3cccs3)ccc2O[C@H]1CN(C)S(=O)(=O)c1cccs1,inactive
20,COc1ccc(NC(=O)N(C)C[C@H]2OCCCC[C@@H](C)Oc3ccc(NC(=O)Nc4ccc(C(F)(F)F)cc4)cc3C(=O)N([C@@H](C)CO)C[C@H]2C)cc1,inactive
21,C[C@H](CO)N1C[C@H](C)[C@H](CN(C)Cc2ccc3c(c2)OCO3)Oc2ccc(NC(=O)Nc3ccc(C(F)(F)F)cc3)cc2C1=O,active
22,CC(C)NC(=O)Nc1ccc2c(c1)CC(=O)N([C@H](C)CO)C[C@@H](C)[C@H](CN(C)S(=O)(=O)c1ccc(Cl)cc1)O2,inactive
23,COc1cccc(Nc2ncnn3ccc(CN4CC[C@@H](N)[C@H](O)C4)c23)c1,inactive

row,Compound,cytotoxicity call
1,C[C@H](CO)N1C[C@H](C)[C@@H](CN(C)C(=O)Nc2ccc3c(c2)OCO3)Oc2ccc(NS(C)(=O)=O)cc2CC1=O,inactive
2,C[C@H]1CN([C@@H](C)CO)C(=O)c2cc(NC(=O)Cn3cnnn3)ccc2O[C@@H]1CN(C)C(=O)NC1CCCCC1,inactive
3,C[C@@H]1CCCCO[C@@H](CN(C)C(=O)C2CCCCC2)[C@@H](C)CN([C@H](C)CO)C(=O)c2cc(NC(=O)Nc3cccc4ccccc34)ccc2O1,inactive
4,C[C@@H]1CN([C@@H](C)CO)C(=O)c2c(c3ccccc3n2C)-c2ccccc2CO[C@H]1CN(C)C(=O)Nc1cccc(Cl)c1Cl,inactive
5,C[C@@H]1CCCCO[C@@H](CN(C)CC2CCCCC2)[C@@H](C)CN([C@H](C)CO)C(=O)c2cc(NC(=O)Nc3ccc(F)cc3)ccc2O1,inactive
6,CC(C)NC(=O)N(C)C[C@@H]1Oc2ccc(NS(=O)(=O)c3ccccc3)cc2C(=O)N([C@@H](C)CO)C[C@@H]1C,inactive
7,C[C@@H]1CCCCO[C@H](CN(C)Cc2ccc(Cl)c(Cl)c2)[C@@H](C)CN([C@@H](C)CO)C(=O)c2cc(NS(=O)(=O)c3ccc(Cl)cc3)ccc2O1,active
8,C[C@H](CO)N1C[C@H](C)[C@@H](CN(C)Cc2ccc(C(F)(F)F)cc2)Oc2ccc(NC(=O)Nc3ccc(C(F)(F)F)cc3)cc2CC1=O,active
9,C[C@H](CO)N1C[C@H](C)[C@@H](CN(C)C(=O)Nc2cccc3ccccc23)OCCCC[C@H](C)Oc2ccc(NC(=O)Nc3cccc4ccccc34)cc2C1=O,inactive
10,CC(C)NC(=O)N(C)C[C@H]1OCCCC[C@H](C)Oc2ccc(NC(=O)Nc3ccc(C(F)(F)F)cc3)cc2C(=O)N([C@H](C)CO)C[C@@H]1C,inactive
11,C[C@@H]1CN([C@@H](C)CO)C(=O)Cc2cc(NS(C)(=O)=O)ccc2O[C@@H]1CN(C)Cc1ccc(C(F)(F)F)cc1,inactive
12,Cc1ccc(Oc2nnc(-c3cccs3)c3ccccc23)cc1,inactive
13,NCC(=O)NCC(=O)O,inactive
14,C[C@@H]1CCCCO[C@H](CN(C)Cc2ccc3c(c2)OCO3)[C@@H](C)CN([C@H](C)CO)C(=O)c2cc(NC(=O)Nc3cccc4ccccc34)ccc2O1,inactive
15,COc1ccc(CN(C)C[C@H]2OCCCC[C@H](C)Oc3ccc(NC(=O)Nc4ccc(C(F)(F)F)cc4)cc3C(=O)N([C@H](C)CO)C[C@@H]2C)cc1,active
16,CO[C@H]1CN(C)C(=O)c2cc(NC(=O)Nc3ccccc3F)ccc2OC[C@H](C)N(Cc2ccccc2C(=O)O)C[C@H]1C,inactive
17,O=C(C[C@H]1C=C[C@@H](NC(=O)Nc2cc(F)ccc2F)[C@@H](CO)O1)NCCCN1CCOCC1,inactive
18,C[C@H]1CN([C@@H](C)CO)C(=O)c2cc(NC(=O)Nc3cccc4ccccc34)ccc2O[C@@H]1CN(C)S(=O)(=O)c1cccs1,inactive
19,CC1(C)CC(=O)c2c(C(F)(F)F)nn(-c3ccc(C(N)=O)c(N[C@H]4CC[C@H](OC(=O)CN)CC4)c3)c2C1,active
20,C[C@H]1CN([C@@H](C)CO)C(=O)c2cccc(NC(=O)c3cnccn3)c2O[C@@H]1CN(C)S(=O)(=O)c1cccs1,inactive
21,C[C@H]1CN([C@@H](C)CO)C(=O)c2cc(NC(=O)Nc3ccc4c(c3)OCO4)ccc2O[C@H]1CN(C)C(=O)Nc1cccc2ccccc12,inactive
22,COc1ccc(CN(C)C[C@@H]2OCCCC[C@@H](C)Oc3ccc(NC(=O)Nc4cccc5ccccc45)cc3C(=O)N([C@H](C)CO)C[C@H]2C)cc1,active
23,C#CC1(O)CCC2C3CCC4=CCCCC4C3CCC21C (centres undefined),active

# — the antibiotic and cytotoxicity screens of Wong et al. (2023)
